From PubChem BioAssay AID588651 (The Scripps Research Institute Molecular Screening Center, 2011)
A number with no mark means an inactive call. Cut-off read from the data, not from the text of the source: active = inhibition above about 65%; inactive = the rest.

System: Fam108b
Assay: Fam108b inhibitors and proteome off-target selectivity – biochemical, gel-based ABPP, recombinant soluble Fam108b, HTS hits, complex proteome, late-stage follow-up (AID 588651);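 note: Fam108b spiked into mouse brain membrane proteome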
Conditions: FP-rhodamine labeling in proteome, at 20 µM, hits give high values

| SMILES | inhibition [%] |
| --- | --- |
| NC(Cc1cc(O)c(O)cc1O)C(=O)O (stereo not drawn) | 0 |
| Cc1ccccc1N1C(=O)/C(=C/c2ccco2)C(=O)NC1=S | 0 |
| C[n+]1c(-c2ccccc2)c2cc(N)ccc2c2ccc(N)cc21 | 0 |
